Holding throughout (settings): mRNA level, 48 h; actives raise or lower the signal
Read-out in test [1]: Fatty acid synthase (Homo sapiens) (UniProt P49327)
In words: LTEA_HepaRG_FASN: Life Technologies and Expression Analysis (LTEA) Assay for Fatty Acid Synthase (FASN) using HepaRG (AID 2283448). In outline: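 Differentiated human HepaRG cells were exposed for 48 h in serum-free induction medium to eight half-log concentrations up to 100 uM in 0.5% DMSO, in duplicate. FASN mRNA was quantified by TaqMan qRT-PCR, normalized to ACTB/GAPDH/POLR2A, and fitted bidirectionally against DMSO.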

Read-out in test [2]: Cyclin D2 (CCND2), CCND2 (gene 894)
In words: LTEA_HepaRG_CCND2: Life Technologies and Expression Analysis (LTEA) Assay for Cyclin D2 (CCND2) using HepaRG (AID 2283449).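 Note: CCND2 transcript measured by TaqMan qRT-PCR and normalised to three housekeeping genes.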 In outline:
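Chemicals in 0.5% DMSO, eight half-log concentrations from 100 uM top, were applied in duplicate for 48 h to human HepaRG cells in serum-free induction medium. CCND2 mRNA by TaqMan qRT-PCR, normalised to ACTB/GAPDH/POLR2A; bidirectional fit versus DMSO.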

Read-out in test [3]: Cyclin Dependent Kinase Inhibitor 1A (CDKN1A), CDKN1A (gene 1026)
In words: LTEA_HepaRG_CDKN1A: Life Technologies and Expression Analysis (LTEA) Assay for Cyclin Dependent Kinase Inhibitor 1A (CDKN1A) using HepaRG (AID 2283450). In outline:
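Differentiated human HepaRG cells, pre-cultured 48 h, were exposed in duplicate for 48 h in serum-free induction medium to eight half-log concentrations up to 100 uM (0.5% DMSO). CDKN1A mRNA was measured by qRT-PCR, normalized to ACTB/GAPDH/POLR2A, bidirectionally fitted versus DMSO.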

Read-out in test [4]: Cyclin D1 (CCND1), CCND1 (gene 595)
The test can be described thus: LTEA_HepaRG_CCND1: Life Technologies and Expression Analysis (LTEA) Assay for Cyclin D1 (CCND1) using HepaRG (AID 2283451).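 For AC50: TaqMan qRT-PCR transcript level normalised to ACTB GAPDH and POLR2A housekeeping genes.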 In outline:
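Differentiated human HepaRG cells in serum-free induction medium were exposed 48 h to eight half-log concentrations up to 100 uM in 0.5% DMSO; mRNA quantified by TaqMan qRT-PCR, normalized to ACTB, GAPDH, POLR2A, fitted bidirectionally versus DMSO.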

Read-out in test [5]: catalase (CAT), CAT (gene 847)
The test can be described thus: LTEA_HepaRG_CAT: Life Technologies and Expression Analysis (LTEA) Assay for catalase (CAT) using HepaRG (AID 2283452). In outline:
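HepaRG cells in serum-free induction medium, 0.5% DMSO vehicle, exposed 48 h in duplicate over 8 half-log concentrations from 100 uM. CAT mRNA measured by qRT-PCR, normalized to ACTB, GAPDH, POLR2A; bidirectional fit versus DMSO.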

Read-out in test [6]: flavin-containing dimethylaniline monooxygenases 3 (FMO3), FMO3 (gene 2328)
In words: LTEA_HepaRG_FMO3: Life Technologies and Expression Analysis (LTEA) Assay for flavin-containing dimethylaniline monooxygenases 3 (FMO3) using HepaRG (AID 2283453). In outline:
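HepaRG, 48 h exposure, 8-pt half-log series from 100 uM, 0.5% DMSO vehicle, duplicates; FMO3 transcript by Fluidigm TaqMan qRT-PCR, housekeeping-normalized; gain/loss fit vs DMSO.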

Read-out in test [7]: Cytochrome P450 (CYP1A1), CYP1A1 (gene 1543)
In words: LTEA_HepaRG_CYP1A1: Life Technologies and Expression Analysis (LTEA) Assay for Cytochrome P450 (CYP1A1) using HepaRG (AID 2283454). Put shortly: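 Differentiated HepaRG cells in serum-free induction medium were exposed in duplicate for 48 h to eight half-log concentrations up to 100 uM in 0.5% DMSO. CYP1A1 mRNA was quantified by TaqMan qRT-PCR, normalized to ACTB, GAPDH and POLR2A.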

Read-out in test [8]: CFLAR gene, CFLAR (gene 8837)
In words: LTEA_HepaRG_CFLAR: Life Technologies and Expression Analysis (LTEA) Assay for CFLAR gene using HepaRG (AID 2283455). In outline: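 Differentiated HepaRG cells in serum-free induction medium were exposed 48 h in duplicate to eight half-log concentrations up to 100 uM in 0.5% DMSO; mRNA measured by TaqMan qRT-PCR, normalized to ACTB, GAPDH, POLR2A; bidirectional fitting versus DMSO.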

Read-out in test [9]: Forkhead box O1 (FOXO1), FOXO1 (gene 2308)
In words: LTEA_HepaRG_FOXO1: Life Technologies and Expression Analysis (LTEA) Assay for Forkhead box O1 (FOXO1) using HepaRG (AID 2283456). Put shortly:
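Differentiated HepaRG cells, in serum-free induction medium with 0.5% DMSO, exposed 48 h in duplicate to 8-point half-log series from 100 uM. FOXO1 mRNA measured by TaqMan qRT-PCR, normalized to ACTB, GAPDH, POLR2A; bidirectional fit versus DMSO.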

Read-out in test [10]: growth arrest and DNA damage 45 (GADD45A), GADD45A (gene 1647)
In words: LTEA_HepaRG_GADD45A: Life Technologies and Expression Analysis (LTEA) Assay for growth arrest and DNA damage 45 (GADD45A) using HepaRG (AID 2283458). In outline: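 Differentiated HepaRG cells were exposed in duplicate for 48 h in serum-free induction medium to 8-point half-log concentrations up to 100 uM in 0.5% DMSO. GADD45A mRNA was measured by TaqMan qRT-PCR, normalized to ACTB, GAPDH and POLR2A, with bidirectional fitting versus DMSO.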

Read-out in test [11]: Forkhead box O3 (FOXO3), FOXO3 (gene 2309)
In words: LTEA_HepaRG_FOXO3: Life Technologies and Expression Analysis (LTEA) Assay for Forkhead box O3 (FOXO3) using HepaRG (AID 2283459). Put shortly:
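Differentiated human HepaRG cells, 48 h post-plating, exposed in duplicate for 48 h in serum-free induction medium; 8-point half-log series from 100 uM in 0.5% DMSO. FOXO3 mRNA by TaqMan qRT-PCR, normalized to ACTB/GAPDH/POLR2A; bidirectional fit versus DMSO.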

Read-out in test [12]: ABC Transporter (ABCB1), ABCB1 (gene 5243)
The test can be described thus: LTEA_HepaRG_ABCB1: Life Technologies and Expression Analysis (LTEA) Assay for ABC Transporter (ABCB1) using HepaRG (AID 2283460). Put shortly: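 HepaRG cells exposed in duplicate for 48 h in serum-free induction medium to eight half-log concentrations up to 100 uM in 0.5% DMSO. ABCB1 mRNA quantified by qRT-PCR, normalised to ACTB, GAPDH and POLR2A; fitted bidirectionally versus DMSO.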

Read-out in test [13]: growth arrest and DNA damage 45 (GADD45B), GADD45B (gene 4616)
In words: LTEA_HepaRG_GADD45B: Life Technologies and Expression Analysis (LTEA) Assay for growth arrest and DNA damage 45 (GADD45B) using HepaRG (AID 2283461). In outline:
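Differentiated HepaRG cells, plated 48 h then switched to serum-free induction medium, were exposed 48 h in duplicate to eight half-log concentrations from 100 uM in 0.5% DMSO; mRNA quantified by qRT-PCR, normalized to ACTB/GAPDH/POLR2A, bidirectional fit versus DMSO.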

Read-out in test [14]: ABC Transporter (ABCC3), ABCC3 (gene 8714)
The test can be described thus: LTEA_HepaRG_ABCC3: Life Technologies and Expression Analysis (LTEA) Assay for ABC Transporter (ABCC3) using HepaRG (AID 2283462). Put shortly:
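HepaRG cells in serum-free induction medium were exposed for 48 h in duplicate to 8-point half-log concentrations topping at 100 uM in 0.5% DMSO. ABCC3 mRNA was measured by qRT-PCR normalized to ACTB, GAPDH and POLR2A, with bidirectional fitting versus DMSO.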

Read-out in test [15]: ABC Transporter (ABCB11), ABCB11 (gene 8647)
The test can be described thus: LTEA_HepaRG_ABCB11: Life Technologies and Expression Analysis (LTEA) Assay for ABC Transporter (ABCB11) using HepaRG (AID 2283463). Put shortly:
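Differentiated human HepaRG cells in serum-free induction medium, dosed in duplicate for 48 h. Eight-point half-log series from 100 uM in 0.5% DMSO; ABCB11 mRNA by qRT-PCR, normalized to ACTB, GAPDH, POLR2A, fitted bidirectionally versus DMSO.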

Read-out in test [16]: ABC Transporter (ABCC2), ABCC2 (gene 1244)
In words: LTEA_HepaRG_ABCC2: Life Technologies and Expression Analysis (LTEA) Assay for ABC Transporter (ABCC2) using HepaRG (AID 2283464). In outline: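 HepaRG cells were plated 48 h, switched to serum-free induction medium, then exposed in duplicate for 48 h to 8 concentrations (top 100 uM, half-log steps, 0.5% DMSO). ABCC2 mRNA was measured by qRT-PCR normalized to ACTB/GAPDH/POLR2A; bidirectional fitting versus DMSO.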

Read-out in test [17]: Broad substrate specificity ATP-binding cassette transporter ABCG2 (Homo sapiens) (UniProt Q9UNQ0)
In words: LTEA_HepaRG_ABCG2: Life Technologies and Expression Analysis (LTEA) Assay for ABC Transporter (ABCG2) using HepaRG (AID 2283465). In outline:
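Differentiated HepaRG cells were exposed for 48 h in serum-free induction medium to 8 half-log concentrations, top 100 uM, in 0.5% DMSO. ABCG2 mRNA was measured by qRT-PCR, normalized to ACTB, GAPDH and POLR2A, with bidirectional fitting versus DMSO.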

Read-out in test [18]: Tumor necrosis factor receptor superfamily member 6 (Homo sapiens) (UniProt P25445)
The test can be described thus: LTEA_HepaRG_FAS: Life Technologies and Expression Analysis (LTEA) Assay for Fas cell surface death receptor (FAS) using HepaRG (AID 2283447). In outline:
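Differentiated HepaRG cells in serum-free induction medium were exposed 48 h to 8 half-log concentrations up to 100 uM in 0.5% DMSO, in duplicate. FAS mRNA was measured by qRT-PCR normalised to ACTB, GAPDH and POLR2A; bidirectional fit versus DMSO.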

Molecules are shown by their SMILES. Activity calls are given as the source filed them. Rule for the calls: active = hit-call score of the fitted dose curve at least 0.9, where 1 is the maximum; inactive = score below 0.9.

Fatty acid synthase (Homo sapiens), sequence (P49327 whole entry, looked up): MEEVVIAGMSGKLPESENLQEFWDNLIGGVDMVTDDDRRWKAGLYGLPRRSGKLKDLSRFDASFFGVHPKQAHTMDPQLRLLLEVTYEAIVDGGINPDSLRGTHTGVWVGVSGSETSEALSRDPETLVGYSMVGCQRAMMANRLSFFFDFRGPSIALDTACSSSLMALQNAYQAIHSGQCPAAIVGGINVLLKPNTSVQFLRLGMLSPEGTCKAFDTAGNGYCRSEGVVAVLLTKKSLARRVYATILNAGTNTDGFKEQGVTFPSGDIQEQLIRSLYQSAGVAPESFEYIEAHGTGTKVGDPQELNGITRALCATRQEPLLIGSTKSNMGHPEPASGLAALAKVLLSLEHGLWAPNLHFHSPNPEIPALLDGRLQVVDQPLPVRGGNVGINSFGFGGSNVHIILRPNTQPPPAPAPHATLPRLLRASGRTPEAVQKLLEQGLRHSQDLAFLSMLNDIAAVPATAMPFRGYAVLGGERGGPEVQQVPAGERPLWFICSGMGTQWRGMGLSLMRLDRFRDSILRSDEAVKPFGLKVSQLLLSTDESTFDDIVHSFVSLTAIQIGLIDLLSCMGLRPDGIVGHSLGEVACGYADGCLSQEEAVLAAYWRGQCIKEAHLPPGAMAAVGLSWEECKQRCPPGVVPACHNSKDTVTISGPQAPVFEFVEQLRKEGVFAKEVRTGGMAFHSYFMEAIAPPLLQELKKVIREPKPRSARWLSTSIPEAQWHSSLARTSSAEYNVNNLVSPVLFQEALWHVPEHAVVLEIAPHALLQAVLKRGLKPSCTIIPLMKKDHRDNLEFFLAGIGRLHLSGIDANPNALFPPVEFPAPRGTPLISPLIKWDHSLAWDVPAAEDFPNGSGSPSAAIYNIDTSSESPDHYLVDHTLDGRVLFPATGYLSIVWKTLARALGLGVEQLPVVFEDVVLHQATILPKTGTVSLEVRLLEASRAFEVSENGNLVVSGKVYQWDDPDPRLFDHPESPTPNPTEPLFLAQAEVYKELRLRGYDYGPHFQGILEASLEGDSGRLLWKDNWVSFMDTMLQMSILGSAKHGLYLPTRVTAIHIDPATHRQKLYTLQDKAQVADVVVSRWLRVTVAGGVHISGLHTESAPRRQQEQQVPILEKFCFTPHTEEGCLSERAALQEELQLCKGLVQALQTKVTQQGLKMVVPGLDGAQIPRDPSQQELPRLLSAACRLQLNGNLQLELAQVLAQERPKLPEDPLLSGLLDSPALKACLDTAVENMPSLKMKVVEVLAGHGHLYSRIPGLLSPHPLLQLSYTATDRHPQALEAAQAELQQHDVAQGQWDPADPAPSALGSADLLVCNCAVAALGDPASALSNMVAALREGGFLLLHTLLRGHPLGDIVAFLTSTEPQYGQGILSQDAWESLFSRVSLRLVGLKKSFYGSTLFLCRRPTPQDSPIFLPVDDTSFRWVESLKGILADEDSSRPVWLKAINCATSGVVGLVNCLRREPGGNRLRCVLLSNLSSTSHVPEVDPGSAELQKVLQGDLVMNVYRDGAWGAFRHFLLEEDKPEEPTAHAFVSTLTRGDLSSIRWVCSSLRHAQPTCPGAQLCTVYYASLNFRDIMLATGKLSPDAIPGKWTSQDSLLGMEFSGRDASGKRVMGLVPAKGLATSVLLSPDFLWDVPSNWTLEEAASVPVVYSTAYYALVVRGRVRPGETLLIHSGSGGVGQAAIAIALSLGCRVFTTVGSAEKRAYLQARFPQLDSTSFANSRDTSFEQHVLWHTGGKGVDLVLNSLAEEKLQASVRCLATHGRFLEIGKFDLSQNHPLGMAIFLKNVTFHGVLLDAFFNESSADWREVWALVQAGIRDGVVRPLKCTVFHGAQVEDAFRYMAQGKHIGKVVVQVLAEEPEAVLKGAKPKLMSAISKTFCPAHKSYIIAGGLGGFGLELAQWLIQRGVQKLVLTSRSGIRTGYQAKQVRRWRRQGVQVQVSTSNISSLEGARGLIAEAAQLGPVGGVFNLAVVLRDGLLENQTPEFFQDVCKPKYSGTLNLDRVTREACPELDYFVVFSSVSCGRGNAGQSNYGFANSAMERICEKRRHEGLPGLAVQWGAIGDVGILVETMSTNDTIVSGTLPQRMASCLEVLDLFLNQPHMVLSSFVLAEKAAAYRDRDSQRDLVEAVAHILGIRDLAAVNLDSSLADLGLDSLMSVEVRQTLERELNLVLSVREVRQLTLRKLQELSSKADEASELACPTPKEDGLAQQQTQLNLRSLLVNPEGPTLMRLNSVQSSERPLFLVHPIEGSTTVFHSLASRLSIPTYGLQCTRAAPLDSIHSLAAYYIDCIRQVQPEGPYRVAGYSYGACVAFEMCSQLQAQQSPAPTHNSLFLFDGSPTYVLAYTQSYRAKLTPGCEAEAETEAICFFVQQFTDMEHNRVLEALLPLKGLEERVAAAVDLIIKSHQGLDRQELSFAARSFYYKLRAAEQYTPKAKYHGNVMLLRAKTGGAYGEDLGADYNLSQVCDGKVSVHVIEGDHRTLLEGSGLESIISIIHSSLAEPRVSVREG
Broad substrate specificity ATP-binding cassette transporter ABCG2 (Homo sapiens), sequence (Q9UNQ0 whole entry, looked up): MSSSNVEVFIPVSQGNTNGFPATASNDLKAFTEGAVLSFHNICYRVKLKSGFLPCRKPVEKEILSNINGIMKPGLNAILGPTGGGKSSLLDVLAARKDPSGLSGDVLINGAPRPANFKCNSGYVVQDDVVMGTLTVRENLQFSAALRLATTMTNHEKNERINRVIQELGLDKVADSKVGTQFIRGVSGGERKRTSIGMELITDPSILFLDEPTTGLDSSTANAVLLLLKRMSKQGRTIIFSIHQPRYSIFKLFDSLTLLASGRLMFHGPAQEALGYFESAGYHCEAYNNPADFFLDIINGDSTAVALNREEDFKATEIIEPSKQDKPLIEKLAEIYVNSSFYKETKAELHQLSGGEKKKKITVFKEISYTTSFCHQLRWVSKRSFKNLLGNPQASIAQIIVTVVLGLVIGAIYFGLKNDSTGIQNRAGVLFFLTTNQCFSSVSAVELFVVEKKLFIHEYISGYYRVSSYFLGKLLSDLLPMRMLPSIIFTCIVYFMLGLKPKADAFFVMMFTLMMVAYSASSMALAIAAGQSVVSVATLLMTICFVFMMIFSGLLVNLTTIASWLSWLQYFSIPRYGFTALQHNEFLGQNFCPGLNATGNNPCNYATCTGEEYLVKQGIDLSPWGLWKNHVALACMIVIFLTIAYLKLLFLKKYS

In the case of `O=[N+]([O-])c1cc(C(F)(F)F)c(Cl)c([N+](=O)[O-])c1Nc1ncc(C(F)(F)F)cc1Cl`, the AC50 (as a rule, the midpoint of the concentration-response curve, whichever way the signal moves) in test [1] is 50 µM (active); in [4], 14.8 µM (active); in [5], 29.2 µM (active); in [6], 27.7 µM (active); in test [7], 9.68 µM (active); in test [8] it was 40.9 µM (active). Further, the AC50 in [10] is 33.6 µM (active); in test [11] it was 35.6 µM (active); in test [14], 13.2 µM (active); in test [15], 15.8 µM (active); in test [16] it was 67.9 µM (active); in [17], 50 µM (active). Further, the molecule was classed as inactive in test [2], in test [3], in test [9], in test [12] and in [13].

Take `CON=C(C(=O)OC)c1ccccc1CON=C(C)c1cccc(C(F)(F)F)c1`: the result in [18], in test [1], in [2], in test [3], in [4] and in test [5] was inactive. In addition, the call in [6], in [8], in test [9], in [10], in test [11] and in [12] was inactive. The molecule was called inactive in test [13], in test [14], in test [16] and in [17]. In addition, the AC50 was 50 µM (active) in test [7] and 85.5 µM (active) in test [15].

Consider `CC(Oc1cccc(Cl)c1)C(=O)O` (centres undefined), for which the result in test [1], in test [3], in test [4], in test [5], in test [6] and in test [7] was inactive. The outcome in test [8], in test [9], in test [10], in test [11], in test [12] and in test [13] was inactive. Also, the call in [14] and in [15] was inactive. Moreover, the values for the AC50 in [16] and in [17] were 20.2 µM (active) and 5.79 µM (active), respectively.

`CSC1=N[C@@](C)(c2ccccc2)C(=O)N1Nc1ccccc1`: the AC50 in [18] was 77.8 µM (active); in test [1] it was 66.1 µM (active); in [3] it was 28.2 µM (active); in test [4], 50 µM (active); in test [5], 32.7 µM (active); in [6], 30.6 µM (active). Also, the AC50 in [9] is 31.2 µM (active); in test [10], 32 µM (active); in test [14], 23.2 µM (active); in test [15], 31.4 µM (active); in test [16], 83.6 µM (active); in test [17], 13.2 µM (active). Moreover, the call in test [2], in [7], in [8], in test [11], in test [12] and in test [13] was inactive.
